In PubChem BioAssay (Tox21):
Results filed as inconclusive are left out. Calls of active or inactive are those of the source. Calls come from the whole dose curve; as a rule, active = well fitted cell-killing curve with a large enough effect in the repeat runs; inconclusive = weak or mixed curves, or effect the other way; inactive = flat fitted curve, though single readings scatter.

Assay: qHTS assay to identify small molecule agonists of the constitutive androstane receptor (CAR) signaling pathway - cell viability counter screen (AID 1224836); note: nearly all actives have a fitted effect of over 45% in size
Settings: HepG2-CYP2B6-hCAR viability, CellTiter-Fluor, 23 h, PK11195 added to every well; series mostly up to 92.4 µM; viability change, negative = cytotoxic: at the top concentration
Description: U.S. Tox21 Program National Center for Advancing Translational Sciences [NCATS] NIH Chemical Genomics Center [NCGC] U.S. Environmental Protection Agency [EPA] National Institutes of Environmental Health Sciences [NIEHS] National Toxicology Program [NTP] U.S. Food and Drug Administration [FDA] Tox21 Assay Overview: The constitutive androstane receptor (CAR) is a nuclear receptor which regulates multiple drug metabolizing enzymes (DMEs) and transporters. Activating CAR will generally increase the transcription and subsequent translation of CYP2B6 and CYP3A4. These two DMEs represent about 50% of the drug metabolizing potential in the body. […] Recently, there have also been studies performed indicating CARs role in energy metabolism and cancer therapy. Therefore, inducing CARs activity could have a potential effect on diabetes and cancer. Identifying environmental toxins and compounds which modulate CAR, through the use of the Tox21 10K compound collection, will be an important step in determining the toxicity and potential therapeutic effects these factors will have on the human body. To differentiate true CAR agonists from cytotoxic substances, the assay is multiplexed with a cell viability assay.
Tox21 Assay Protocol Summary: A double-stable (hCAR and CYP2B6-2.2kb) transfected cell line, derived from human hepatoma (HepG2) cells, was utilized for the duration of the quantitative high-throughput screens. The HepG2-CYP2B6-hCAR cells were dispensed at 2500 cells/4 uL/well in 1536-well white solid bottom plates using a Multidrop Combi. After the assay plates were incubated at 37 C/5% CO2 for 4 hrs, 23 nL of compounds at 15 concentrations (from 5-48 columns) or positive control (from 1 to 4 columns) were transferred to the assay plates using a Pintool station. One uL of PK11195 (final concentration = 0.75 uM) was added, using a Flying Reagent Dispenser, inside each well. After a 23 hr incubation period at 37 C/5% CO2, 1 uL of CellTiter-Fluor reagent was added into each well of the assay plates using a Flying Reagent Dispenser. The fluorescence intensity in the plates was then measured using a ViewLux plate reader.
% is set by controls: 0 for no effect and ±100 for the full control effect.

SMILES	viability change, negative = cytotoxic
CO[Si](OC)(OC)OC	-6.17% (inactive)
Cc1cc(C)c(NC(=O)CN(CC(=O)O)CC(=O)O)c(C)c1Br	6.44% [at 42.5 µM] (inactive)
CC(C)COC(=O)c1ccccc1O	2.13% (inactive)
CC1=CCC2C(C1)C2(C)C (stereo not given)	-4.98% (inactive)
C=C(C)C1CC=C(C)C(O)C1 (stereo not given)	0.397% (inactive)
C[N+](C)(C)CC[N+]1(C)Cc2c(Cl)c(Cl)c(Cl)c(Cl)c2C1	1.22% [at 42.5 µM] (inactive)
CC(C)CCCC(C)NCCC(C)C (stereo not given)	6.44% [at 42.5 µM] (inactive)
C=CCn1c(=O)n([C@@H]2O[C@H](CO)[C@@H](O)[C@H]2O)c2nc(N)[nH]c(=O)c21	5.94% [at 42.5 µM] (inactive)
CC1(C)OC(=O)Nc2ccc(Br)cc21	3.28% [at 42.5 µM] (inactive)
Cc1nc(-c2ccc(OCC(C)C)c(C#N)c2)sc1C(=O)O	3.34% [at 42.5 µM] (inactive)
C[C@H](O)C(=O)Nc1c(I)c(C(=O)NC(CO)CO)c(I)c(C(=O)NC(CO)CO)c1I	3.18% [at 42.5 µM] (inactive)
COc1cc(O)cc(O)c1	7.13% [at 42.5 µM] (inactive)
CCC(C)(C)C1CCC(OC)CC1 (stereo not given)	3.11% (inactive)
C#CC(C)(O)CC(C)C (stereo not given)	-0.885% (inactive)
CCC(C)OC(=O)N1CCCCC1CCO (stereo not given)	0.44% (inactive)
CC(CCO)CCCC(C)(C)O (stereo not given)	2.18% (inactive)
CCC(=O)c1cccc(Cl)c1	10% (inactive)
CCO[Si](CCCN=C=O)(OCC)OCC	8.58% (inactive)
c1ccc(SCCSc2ccccc2)cc1	-1.38% (inactive)
CC(C)(C)C(=O)/C=C/c1ccc(Cl)cc1	-3.42% (inactive)

SMILES	viability change, negative = cytotoxic
CC(=O)O[C@H](CC(=O)[O-])C[N+](C)(C)C	0.689% (inactive)
OCC(CO)(CO)COCC(CO)(CO)CO	-3.75% (inactive)
CCCC(C)CO (stereo not given)	-1.22% (inactive)
C=C(C)C(=O)NCCCN(C)C	1.49% (inactive)
COC(=O)C1=C(C)NC(C)=C(C(=O)OCC(C)=O)C1c1ccccc1[N+](=O)[O-] (stereo not given)	7.59% [at 42.5 µM] (inactive)
CCCCCCCCCCCCCCCCCCOCC(O)CO (stereo not given)	-4.55% [at 42.5 µM] (inactive)
OCCCCCCO	0.421% (inactive)
CC(O)CN(CCCN(C)C)CCCN(C)C (stereo not given)	-1.57% (inactive)
CCCCc1ccc2cccc(S(=O)(=O)O)c2c1	-13.7% (inactive)
CCN1CCN(c2cc3c(cc2F)c(=O)c(C(=O)O)cn3C2CC2)CC1	5.35% [at 42.5 µM] (inactive)
CC(C)(O)C(=O)c1ccc(OCCO)cc1	2.78% (inactive)
Cc1onc(-c2ccccc2)c1-c1ccc(S(N)(=O)=O)cc1	3.78% [at 42.5 µM] (inactive)
CC(C)c1ccc2oc3nc(N)c(C(=O)O)cc3c(=O)c2c1	2.55% [at 42.5 µM] (inactive)
CCC(=O)/C=C/c1ccc(OC)cc1	4.64% (inactive)
CC1(C)SC(C)(C)SC(C)(C)S1	6.48% (inactive)
CO	0.334% (inactive)
NCC[C@H](O)C(=O)N[C@@H]1C[C@H](N)[C@@H](O[C@H]2O[C@H](CN)[C@@H](O)[C@H](O)[C@H]2O)[C@H](O)[C@H]1O[C@H]1O[C@H](CO)[C@@H](O)[C@H](N)[C@H]1O	2.17% [at 0.349 µM] (inactive)
CC(=O)CCc1ccc(O)cc1	-1.01% (inactive)
O=C(O)c1ccc[n+]([O-])c1	2.8% [at 42.5 µM] (inactive)
CN(C)CCOC(c1ccc(Cl)cc1)c1ccccn1 (stereo not given)	-18.4% [at 42.5 µM] (inactive)
